Legend:
Settings in all cases: concentration: 1 μM, replicates: in singlicate; n = 1
PRKCD = test system: PRKCD
PRKCE = test system: PRKCE
PRKCH = test system: PRKCH
PRKCI = test system: PRKCI
PRKCQ = test system: PRKCQ
PRKD1 = test system: PRKD1
PRKD2 = test system: PRKD2
PRKD3 = test system: PRKD3
PRKG1 = test system: PRKG1
PRKG2 = test system: PRKG2
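Also: KINOMEscan kinase panel screen.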

| SMILES | %Inh (PRKCD) | %Inh (PRKCE) | %Inh (PRKCH) | %Inh (PRKCI) | %Inh (PRKCQ) | %Inh (PRKD1) | %Inh (PRKD2) | %Inh (PRKD3) | %Inh (PRKG1) | %Inh (PRKG2) |
| --- | --- | --- | --- | --- | --- | --- | --- | --- | --- | --- |
| Cn1ccc2ncnc(Nc3ccc(Oc4cccc(Cl)c4)c(Cl)c3)c21 | 30% | 13% | 3% | 0% | 60% | 0% | 30% | 0% | 0% | 0% |
| CSc1ccc(NC2=C(c3ccccc3Cl)C(=O)NC2=O)cc1 [SB-342411] | 26% | 0% | 7% | 0% | 0% | 5% | 2% | 28% | 0% | 13% |
| CC(C)N1CCC(n2cnc(-c3ccc(F)cc3)c2-c2ccnc(N)n2)CC1 [SB-223132] | 9% | 0% | 0% | 29% | 0% | 18% | 0% | 0% | 2% | 2% |
| COc1ccc(NC(=O)c2ccc(-c3cc(-c4nnc(C)o4)ccc3C)cc2)cc1 [GW595885] | 0% | 4% | 8% | 0% | 9% | 2% | 0% | 0% | 4% | 0% |
| CC(C)(C)c1ccc(-n2cnc3c(N)ncnc32)cc1 [SKF-97263] | 6% | 13% | 29% | 1% | 15% | 0% | 0% | 55% | 11% | 0% |
| COc1ccc(Nc2nccc(N3CCC(NC(=O)Nc4ccc5c(c4)OCO5)C3)n2)cc1 (stereo not drawn) [GSK1379745] | 8% | 10% | 12% | 25% | 2% | 1% | 0% | 25% | 20% | 0% |
| O=C(c1ccc(-c2cc(-c3c[nH]nc3-c3ccccn3)ccn2)cc1)N1CCCC1 [GW792479] | 12% | 0% | 0% | 100% | 0% | 0% | 0% | 0% | 13% | 0% |
| FC(F)(F)c1cc(Nc2nccc(-c3c(-c4ccc(Cl)cc4)nn4ncccc34)n2)ccc1Cl [GW829351] | 0% | 17% | 0% | 0% | 3% | 0% | 0% | 0% | 23% | 0% |
| CNc1nccc(-c2c(-c3ccc(F)cc3)ncn2CCCN2CCOCC2)n1 [SB-222516] | 1% | 5% | 0% | 20% | 0% | 0% | 0% | 0% | 14% | 16% |
| CC(C)(C)OC(=O)NC1CCCN(c2cc(-c3ccc4c(N)n[nH]c4c3)nc(N)n2)C1 (stereo not drawn) [GSK2286096] | 0% | 12% | 0% | 0% | 0% | 0% | 15% | 0% | 0% | 70% |
| Cl.Fc1ccccc1COc1ccc(Nc2ncnc3ccc(-c4nnc(C(F)(F)F)o4)cc23)cc1Cl [GW424170] | 0% | 0% | 2% | 15% | 0% | 0% | 0% | 0% | 0% | 4% |
| Cl.Cn1ccc(-c2cccc(Nc3ccnc4cc(-c5nccs5)ccc34)c2)n1 [GW525701] | 0% | 10% | 14% | 0% | 0% | 0% | 0% | 14% | 22% | 0% |
| Fc1cccc(COc2ccc(Nc3ncnc4nn5ccccc5c34)cc2Cl)c1 [GW689066] | 0% | 0% | 0% | 25% | 7% | 0% | 0% | 0% | 0% | 0% |
| COc1ccc(-c2oc3ncnc(N)c3c2-c2ccc(OC)cc2)cc1 [SB-589132] | 0% | 28% | 4% | 35% | 0% | 30% | 0% | 0% | 0% | 0% |
| Cc1ccc(O)cc1Nc1cc(C(F)(F)F)nc2ccc(-c3ccncc3)cc12 [GW630823] | 0% | 0% | 0% | 0% | 0% | 3% | 0% | 29% | 7% | 0% |
| FC(F)(F)c1ccc(-c2cc(-c3c[nH]nc3-c3ccccn3)ccn2)cc1 [GW599550] | 0% | 6% | 21% | 23% | 16% | 23% | 16% | 17% | 4% | 2% |
| c1ccc(-c2ccc3c(-c4ccnc(Nc5ccc6c(c5)OCCO6)n4)cnn3n2)cc1 [GW818941] | 1% | 0% | 9% | 9% | 37% | 0% | 18% | 16% | 42% | 0% |

| SMILES | %Inh (PRKCD) | %Inh (PRKCE) | %Inh (PRKCH) | %Inh (PRKCI) | %Inh (PRKCQ) | %Inh (PRKD1) | %Inh (PRKD2) | %Inh (PRKD3) | %Inh (PRKG1) | %Inh (PRKG2) |
| --- | --- | --- | --- | --- | --- | --- | --- | --- | --- | --- |
| CCc1nc(-c2cccc(N(C)S(=O)(=O)c3ccccc3)c2)c(-c2ccnc(Nc3ccc(N4CCN(C(C)=O)CC4)nc3)n2)s1 [GSK1645895] | 0% | 0% | 0% | 0% | 15% | 3% | 12% | 9% | 0% | 0% |
| O=C(CCO)NCCn1ccc2ncnc(Nc3ccc(Oc4cccc(C(F)(F)F)c4)c(Cl)c3)c21 | 0% | 6% | 0% | 0% | 0% | 0% | 5% | 0% | 13% | 0% |
| Cl.O=S(=O)(c1cccc(F)c1)c1ccc(Nc2ncnc3cc(Br)sc23)cc1Cl [GSK306886] | 0% | 45% | 0% | 0% | 0% | 7% | 13% | 4% | 0% | 23% |
| FC(F)(F)c1ccc(-c2nn3ncccc3c2-c2ccnc(Nc3cccc(C(F)(F)F)c3)n2)cc1 [GW828205] | 16% | 0% | 0% | 30% | 0% | 7% | 6% | 0% | 5% | 16% |
| COc1cc2ncnc(Nc3ccc(OCc4ccccc4Br)c(Cl)c3)c2cc1OC.Cl [GI261590] | 0% | 8% | 0% | 33% | 100% | 4% | 0% | 0% | 0% | 0% |
| CN1c2ccc(-c3ccc(C(=O)NCCO)cc3)cc2-c2[nH]ncc2S1(=O)=O | 26% | 12% | 8% | 0% | 1% | 0% | 34% | 0% | 61% | 9% |
| Cl.c1ccc(Cn2ncc3cc(Nc4ncnc5ccccc45)ccc32)cc1 [GW273749] | 0% | 0% | 0% | 0% | 0% | 0% | 2% | 22% | 5% | 0% |
| O=C(Nc1ccccc1)Nc1ccc(Oc2ccc3nccn3n2)cc1 | 10% | 0% | 0% | 19% | 0% | 24% | 6% | 0% | 13% | 0% |
| Cn1ccc2ncnc(Oc3ccc(NC(=O)Nc4cccnc4)c(Cl)c3)c21 | 13% | 0% | 6% | 0% | 28% | 0% | 8% | 0% | 0% | 0% |
| Nc1nccc2scc(-c3ccc4c(c3)CCN4C(=O)Cc3cc(F)ccc3F)c12 [GSK2587663] | 0% | 0% | 16% | 1% | 24% | 0% | 18% | 16% | 9% | 2% |
| Nc1n[nH]c2nnc(-c3ccccc3)cc12 [SB-517389] | 0% | 9% | 23% | 18% | 0% | 0% | 0% | 0% | 0% | 0% |
| Cn1cc(-c2ccc3c(c2)CCN3C(=O)Cc2cccc(C(F)(F)F)c2)c2c(N)ncnc21 [GSK2606414] | 1% | 0% | 23% | 15% | 0% | 0% | 0% | 42% | 19% | 0% |
| O=C(Nc1n[nH]c2nc(-c3ccco3)c(Br)cc12)c1ccc(CN2CCCC2)cc1.O=C(O)[C@H](O)[C@@H](O)C(=O)O [SB-742352] | 0% | 2% | 17% | 0% | 0% | 0% | 30% | 0% | 0% | 0% |
| O=c1cc(N2CCOCC2)nc2n(Cc3cccc(Cl)c3)ccn12 [GSK2296823] | 0% | 8% | 0% | 22% | 0% | 0% | 0% | 15% | 0% | 0% |
| Fc1ccc(Nc2nccc(-c3c(-c4ccc(Cl)cc4)nn4ncccc34)n2)cc1F [GW829058] | 0% | 18% | 0% | 22% | 0% | 0% | 0% | 9% | 3% | 17% |
| CCc1nc(-c2cccc(C)c2)c(-c2ccnc(NC(=O)c3ccccc3)c2)s1 | 20% | 2% | 4% | 2% | 0% | 0% | 0% | 0% | 0% | 0% |

Source: paper PMC5540273 (PLoS ONE, 2017)
